# Results taken from PubChem BioAssay.
# “And” between values parts separate entries of the source, which are not always exact repeats. Identical values can stand only once. The source holds several records for some structures; these can differ, active in one and inactive in another. The source made the active and inactive calls. Cut-off read from the data, not from the text of the source, unless noted: active = inhibition above about 80%; inactive = the rest.
# Tests used:
# [1] = molecular target: NAD(+) hydrolase SARM1 (Homo sapiens) (UniProt Q6SZW1); assay: blocking NAD cleavage by SARM1 SAM-TIR – cell lysate, NAD-Glo luminescence (AID 1508614;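 active = compound whose remaining NAD level is above about 45 nM, limit read from the data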;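 note: higher remaining NAD means stronger inhibition of SARM1 NADase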); conditions: SAM-TIR HEK293T lysate NADase, at 1 µM, stronger effect = higher value
# Chain of NAD(+) hydrolase SARM1 (Homo sapiens) (Q6SZW1 whole entry, looked up, the tested form may be a part): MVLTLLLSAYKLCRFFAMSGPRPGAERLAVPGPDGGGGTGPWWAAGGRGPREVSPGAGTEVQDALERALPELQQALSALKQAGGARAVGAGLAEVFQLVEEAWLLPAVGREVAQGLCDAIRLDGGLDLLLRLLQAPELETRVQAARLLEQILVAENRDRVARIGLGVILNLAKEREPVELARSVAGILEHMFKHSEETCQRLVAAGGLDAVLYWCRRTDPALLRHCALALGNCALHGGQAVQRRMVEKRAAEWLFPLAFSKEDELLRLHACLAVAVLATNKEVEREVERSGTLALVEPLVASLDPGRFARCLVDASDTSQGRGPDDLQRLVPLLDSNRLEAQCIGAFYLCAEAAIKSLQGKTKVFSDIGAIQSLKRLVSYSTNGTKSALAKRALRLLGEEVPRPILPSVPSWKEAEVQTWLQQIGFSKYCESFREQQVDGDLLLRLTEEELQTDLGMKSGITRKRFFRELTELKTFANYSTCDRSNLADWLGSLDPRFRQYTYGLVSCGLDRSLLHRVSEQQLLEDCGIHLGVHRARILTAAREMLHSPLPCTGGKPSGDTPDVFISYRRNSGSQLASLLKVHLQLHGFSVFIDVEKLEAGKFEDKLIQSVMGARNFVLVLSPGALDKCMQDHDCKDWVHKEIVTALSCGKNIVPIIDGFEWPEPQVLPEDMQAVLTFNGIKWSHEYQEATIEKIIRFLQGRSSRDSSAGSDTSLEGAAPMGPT
# [2] = molecular target: Mitogen-activated protein kinase 7 (Homo sapiens) (UniProt Q13164); assay: Gal4-ERK5 driven luciferase induction – cell-based, HTS, primary screen (AID 1508626;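 active = luciferase signal above three times the same-plate solvent-only control wells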;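 note: luciferase driven by Gal4-ERK5 fusion binding five Gal4 sites before minimal TATA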); conditions: HeLa Gal4-ERK5 transactivation, 18 h, at 5 µM, stronger effect = higher value
# Chain of Mitogen-activated protein kinase 7 (Homo sapiens) (Q13164 whole entry, looked up, the tested form may be a part): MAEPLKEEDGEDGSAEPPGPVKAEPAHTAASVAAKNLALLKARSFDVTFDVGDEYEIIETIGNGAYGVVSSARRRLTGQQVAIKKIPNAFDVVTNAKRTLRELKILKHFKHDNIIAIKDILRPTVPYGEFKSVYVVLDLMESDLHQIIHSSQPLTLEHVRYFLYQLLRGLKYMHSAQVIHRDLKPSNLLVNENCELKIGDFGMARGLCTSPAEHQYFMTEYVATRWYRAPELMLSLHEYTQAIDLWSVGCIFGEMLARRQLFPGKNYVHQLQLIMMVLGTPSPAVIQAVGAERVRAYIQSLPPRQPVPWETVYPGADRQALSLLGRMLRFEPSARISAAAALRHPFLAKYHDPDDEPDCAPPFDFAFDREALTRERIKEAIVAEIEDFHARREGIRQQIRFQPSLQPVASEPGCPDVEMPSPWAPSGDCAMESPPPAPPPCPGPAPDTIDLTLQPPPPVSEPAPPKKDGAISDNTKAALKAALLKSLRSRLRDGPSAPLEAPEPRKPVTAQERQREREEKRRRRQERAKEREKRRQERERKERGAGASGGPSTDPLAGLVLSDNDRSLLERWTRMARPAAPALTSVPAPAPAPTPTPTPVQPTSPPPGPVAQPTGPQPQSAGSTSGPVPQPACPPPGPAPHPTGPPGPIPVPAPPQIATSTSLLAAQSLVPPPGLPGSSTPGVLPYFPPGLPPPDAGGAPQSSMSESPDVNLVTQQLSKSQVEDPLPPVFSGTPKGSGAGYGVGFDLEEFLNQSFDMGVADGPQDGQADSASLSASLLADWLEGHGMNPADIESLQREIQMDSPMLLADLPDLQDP
# [3] = galactose survival enhancers in mitochondrial complex I cybrids – cell-based, galactose medium, ATP luminescence, primary screen (AID 1645843;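 active = z-score of at least 1.8 in each of two replicates, scored against plate mean and spread of sample wells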;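 note: positive z means more ATP and so rescue of galactose-driven cybrid death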); conditions: complex I mutant cybrid cells, 72 h, stronger effect = higher value
# [4] = growth inhibition, single agent or in combination, cell-based, chromothripsis tumors, cisplatin or BGB combos (AID 1671449); conditions: LFS_MB_P medulloblastoma cells;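 note: cells exposed for 96 hours; 0% = vehicle DMSO and 100% = killing by high DMSO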
# [5] = growth inhibition, single agent and combos, cell-based, chromothripsis tumors, cisplatin or BGB combos (AID 1671450); conditions: HDN33 neuroblastoma cells, stronger effect = higher value;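 note: cells exposed to compound for four days; 0% = vehicle DMSO and 100% = cell killing by high DMSO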
# [6] = growth inhibition, single agents and combos, ICB984, cell-based, cisplatin or BGB combos, synergistic combos for chromothripsis tumors (AID 1671451; call rule not given here;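 note: cells exposed for 96 hours before readout; 0% = vehicle DMSO and 100% = killing by high DMSO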); conditions: ICB984 medulloblastoma cells, drug combinations, stronger effect = higher value
# [7] = growth inhibition, single agents and combos, LFS_MB_1R, cell-based, cisplatin or BGB combos, synergistic combos for chromothripsis tumors (AID 1671452); conditions: LFS_MB_1R medulloblastoma cells, stronger effect = higher value;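 note: cells exposed for 96 hours before readout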
# [8] = growth inhibition, single agents and combos, HTB85, cell-based, BGB or cisplatin IC20 combos, synergistic combos for chromothripsis tumors (AID 1671453); conditions: HTB85 osteosarcoma cells, drug combinations, stronger effect = higher value;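 note: cells exposed for 96 hours before readout; 0% = vehicle DMSO and 100% = high DMSO killing control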
# [9] = growth inhibition, single agents and combos, CRL2098, cell-based, BGB or cisplatin IC20 combos, synergistic combos for chromothripsis tumors (AID 1671454); conditions: CRL2098 osteosarcoma cells, drug combinations, stronger effect = higher value;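 note: cells exposed for 96 h before readout; 0% = vehicle DMSO and 100% = killing by high DMSO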
# [10] = growth inhibition, single agents and combos, HD-MB03, cell-based, BGB or cisplatin IC20 combos, synergistic combos for chromothripsis tumors (AID 1671455; in the data active = inhibition above about 83%;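 note: 0% = vehicle DMSO and 100% = high DMSO as cytotoxic control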); conditions: HD-MB03 medulloblastoma cells, stronger effect = higher value
# [11] = growth inhibition, single agents and combos, UWB1.289, cell-based, BGB or cisplatin combos, synergistic combos for chromothripsis tumors (AID 1671456); conditions: UWB1.289 ovarian carcinoma cells, stronger effect = higher value;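 note: cells exposed to compound for four days; 0% = vehicle DMSO and 100% = killing by high DMSO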
# [12] = growth inhibition, single agents and combos, LFS_MB_2R, cell-based, cisplatin combos, synergistic combos for chromothripsis tumors (AID 1671457); conditions: LFS_MB_2R medulloblastoma cells, stronger effect = higher value;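 note: cells exposed to compound for four days before readout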
# [13] = growth inhibition, MDA-MB-436, cell-based, BGB or cisplatin combos, synergistic combos for chromothripsis tumors (AID 1671458; call rule not given here;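 note: cells exposed for 96 hours; 0% = vehicle DMSO and 100% = killing by high DMSO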); conditions: MDA-MB-436 breast carcinoma growth inhibition, drug combinations, stronger effect = higher value
# [14] = UWB1.289_BRCA1 ovarian cancer growth, cell-based, BGB or cisplatin combinations (AID 1671459); conditions: UWB1.289 BRCA1 ovarian carcinoma, drug combinations, stronger effect = higher value
# [15] = drug combination toxicity in non-malignant astrocytes – cell-based, BGB or cisplatin IC20 combos, cytotoxicity control for chromothriptic childhood tumor combination screen (AID 1671460); conditions: Human astrocytes, viability inhibition, drug combinations, at 0.5 µM, stronger effect = higher value;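 note: cells exposed to compounds for 96 hours before viability readout; 0% = vehicle and 100% = killing control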
# [16] = BT084 cell growth, single and combined drugs, ICGC_MB145, cisplatin and BGB IC40 combos (AID 1671461); conditions: BT084 medulloblastoma cells, drug combinations, stronger effect = higher value;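 note: cells exposed to drugs for 96 hours; 0% = vehicle DMSO and 100% = high DMSO full killing control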
# [17] = RCMB18 cell growth, single agent and combined, cisplatin and BGB IC40 combos (AID 1671462); conditions: RCMB18 medulloblastoma cells, stronger effect = higher value;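 note: cells exposed to compound for four days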
# [18] = CRL1545 cell growth, single agent and combined, cisplatin and BGB IC20 combos (AID 1671464); conditions: CRL1545 osteosarcoma cells, stronger effect = higher value;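 note: cells exposed to compound for 96 hours before readout; 0% = vehicle DMSO and 100% = high DMSO killing control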
# [19] = measured here: combination with BGB IC40, at 0.05 µM
# [20] = measured here: with BGB IC20 combination, at 0.5 µM
# [21] = measured here: with cisplatin IC20 combination, at 0.5 µM
# [22] = measured here: combination with cisplatin, at 0.5 µM
# [23] = measured here: combination with cisplatin, at 5 µM
smiles,measurement,setting,value
O=C(O)CCCCCCCC(=O)O,remaining NAD,[1],10 nM (inactive)
same,luciferase signal,[2],24 AU (inactive)
same,z-score,[3],0.635 (inactive)
same,inhibition,"[4]; at 0.5 µM, stronger effect = higher value",14.6% (inactive)
same,inhibition,"[4]; measured here: combination with BGB IC20, at 0.005 µM",-16.4%
same,inhibition,"[4]; measured here: combination with BGB IC40, at 0.005 µM",-8.17%
same,inhibition,[4]; [19],6.68%
same,inhibition,"[4]; measured here: combination with cisplatin, at 0.5 µM, stronger effect = higher value",8.46%
same,inhibition,"[4]; measured here: combination with cisplatin, at 5 µM, stronger effect = higher value",-13.6%
same,inhibition,"[5]; BGB combo, at 5 µM",-29.2%
same,inhibition,[5]; at 0.5 µM,-40.9% (inactive)
same,inhibition,"[5]; cisplatin combo, at 5 µM",-22.7%
same,inhibition,[5]; [20],-45.6%
same,inhibition,[5]; [21],-37.4%
same,inhibition,"[5]; single agent, at 5 µM",-34.5%
same,inhibition,"[6]; BGB IC20 combo, at 0.005 µM",-5.6%
same,inhibition,"[6]; BGB IC40 combo, at 0.005 µM",-44.6%
same,inhibition,"[6]; BGB IC40 combo, at 0.05 µM",-20.8%
same,inhibition,[6]; at 0.5 µM,-26.1% (inactive)
same,inhibition,"[6]; cisplatin combo, at 0.05 µM",-24.1%
same,inhibition,"[6]; cisplatin combo, at 0.5 µM",-19.2%
same,inhibition,"[6]; cisplatin combo, at 5 µM",-29.2%
same,inhibition,"[6]; measured here: 5 uM single agent, at 5 µM",-20.6%
same,inhibition,[7]; at 0.5 µM,-28.5% (inactive)
same,inhibition,[7]; [19],-23.1%
same,inhibition,[7]; [22],-37.2%
same,inhibition,[7]; [23],-71.3%
same,inhibition,[8]; at 0.5 µM,-17.1% (inactive)
same,inhibition,"[8]; measured here: with BGB IC20, at 0.5 µM",-39.9%
same,inhibition,"[8]; measured here: with BGB IC20, at 5 µM",-68.2%
same,inhibition,"[8]; measured here: with cisplatin IC20, at 0.5 µM",-8.83%
same,inhibition,"[8]; measured here: with cisplatin IC20, at 5 µM",0.863%
same,inhibition,"[8]; single agent, at 5 µM",-30.9%
same,inhibition,[9]; at 0.5 µM,-76.3% (inactive)
same,inhibition,"[9]; measured here: combination with BGB at IC20, at 0.5 µM",-57.7%
same,inhibition,"[9]; measured here: combination with cisplatin at IC20, at 0.5 µM",-93.4%
same,inhibition,[10]; at 0.5 µM,-14.1% (inactive)
same,inhibition,"[10]; measured here: combo with BGB at IC20, at 0.5 µM",-13.8%
same,inhibition,"[10]; measured here: combo with cisplatin at IC20, at 0.5 µM",-19.9%
same,inhibition,[11]; at 0.5 µM,-13.5% (inactive)
same,inhibition,"[11]; measured here: inhibition with BGB combination, at 0.05 µM",-19.6%
same,inhibition,"[11]; measured here: inhibition with cisplatin combination, at 0.05 µM",-0.85%
same,inhibition,[12]; at 0.5 µM,-13.9% (inactive)
same,inhibition,[12]; [22],-13.8%
same,inhibition,[12]; [23],-48.8%
same,inhibition,[13]; at 0.5 µM,-29.2% (inactive)
same,inhibition,"[13]; measured here: BGB combination, at 0.5 µM",-23.3%
same,inhibition,"[13]; measured here: BGB combination, at 5 µM",-29%
same,inhibition,"[13]; measured here: cisplatin combination, at 0.5 µM",-37.4%
same,inhibition,"[13]; measured here: cisplatin combination, at 5 µM",-23.5%
same,inhibition,"[14]; BGB combination, concentration series, at 5 µM",-15.5%
same,inhibition,[14]; at 0.5 µM,-19.3% (inactive)
same,inhibition,"[14]; cisplatin combination, concentration series, at 5 µM",-16.1%
same,inhibition,[15],-11.4% (inactive)
same,inhibition,[15]; measured here: combo with BGB IC20,-13.8%
same,inhibition,[15]; measured here: combo with cisplatin IC20,-20%
same,inhibition,[16]; at 0.5 µM,-17.8% (inactive)
same,inhibition,"[16]; cisplatin combination, at 0.5 µM",-4.5%
same,inhibition,"[16]; cisplatin combination, at 5 µM",-12.5%
same,inhibition,"[16]; measured here: BGB IC40 combination 0.05 uM, at 0.05 µM",4.07%
same,inhibition,"[16]; single agent, at 5 µM",-1.2%
same,inhibition,[17]; at 0.5 µM,-9.8% (inactive)
same,inhibition,"[17]; cisplatin combo, at 5 µM",-40.4%
same,inhibition,"[17]; measured here: BGB IC40 combination, at 0.05 µM",-4.46%
same,inhibition,[17]; [22],-13.4%
same,inhibition,"[17]; single agent, at 5 µM",-26.4%
same,inhibition,[18]; at 0.5 µM,-28.2% (inactive)
same,inhibition,[18]; [20],-60.3%
same,inhibition,[18]; [21],-14.7%
same,inhibition,"[18]; single agent, at 0.05 µM",-52%
same,inhibition,"[18]; single agent, at 5 µM",-52.1%
CC(C)NCC(O)c1ccc2ccccc2c1 (stereo not drawn),remaining NAD,[1],10 nM (inactive)
same,luciferase signal,[2],36 AU (inactive)
same,z-score,[3],0.85 (inactive) and 0.48 (inactive)
CS(=O)(=O)Nc1ccc([N+](=O)[O-])cc1Oc1ccccc1,remaining NAD,[1],10 nM (inactive)
same,luciferase signal,[2],60 AU (inactive)
same,z-score,[3],1.54 (inactive) and 2.81 (active) and 0.735 (inactive)
Cc1ncc([N+](=O)[O-])n1CCO,remaining NAD,[1],10 nM (inactive)
same,luciferase signal,[2],56 AU (inactive)
same,z-score,[3],1.04 (inactive) and 0.355 (inactive)
CCN(CC)CCNC(=O)c1ccc(NC(C)=O)cc1,remaining NAD,[1],10 nM (inactive)
same,luciferase signal,[2],32 AU (inactive)
same,z-score,[3],0.34 (inactive)
